Test results: PubChem BioAssay
Unmarked numbers belong to inactive results.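 How the source made its calls: active means viability at or under a set limit in both replicates, limit being median viability minus 3 SD (cut at about 48% in these data, passing the limit was not always enough); inconclusive means at or under the limit in just one replicate; inactive means at or above the limit in both replicates.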

Test: H69AR cell proliferation blockers – human, duplicate replicates, primary screen (AID 580);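 further: 100% = mean luminescence of untreated wells and 0% = no signal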
Conditions: H69AR lung tumor cells viability, ATP luminescence, 72 h; at 10 µM; active compounds read low

SMILES	viability [%]
CC1C(c2ccccc2)N(C)CCC12NC(=O)NC2=O (stereo not given)	98.2
COC(=O)c1cc(Br)c(=O)n(CCN2CCOCC2)c1	96.2
O=C(Nc1ccccc1C(=O)N1CCN(c2ccccc2)CC1)c1ccco1	100
CC(C)CCNC(=O)NC(=O)COc1ccccc1C#N	97.1
Cc1ccc2c(Cl)cc(Cl)c(OCc3c(C)noc3C)c2n1	84.9
O=C(c1cccc(Cl)c1)N1CCN(Cc2ccncc2)CC1	105
Cn1c(=N)n(CC(=O)O)c2ccccc21	96.2
O=C(Nc1ccccc1)c1cccc(N2CCCC2=O)c1	103
Fc1ccc(-c2csc3nnc(SCc4cccnc4)n23)cc1	82.9
COc1ccc(CNC(=O)c2cc(-c3ccc(OC)c(OC)c3)on2)cc1	94.4
CCN(CC)CCOC(=O)c1c(C)oc2ccc(O)cc12	95
COc1ccccc1Nc1ccc(C(=O)NC2CCCCC2)cn1	93.2
CCCCn1nnnc1SCC(=O)Nc1cccc(C)n1	113
COc1nc(OC)nc(N2CCC(C(=O)NC3CCCCCC3)CC2)n1	105
COC(=O)[C@H](C)NC(=O)Nc1cc(OC)ccc1OC	75.1
Cc1ccc(CNC(=O)C2CCCN(S(=O)(=O)c3cccnc3)C2)cc1 (stereo not given)	99.6
OCc1nc2ccccc2n1CC(O)Cn1ccc2ccccc21 (stereo not given)	85.2
Cc1cc(C)cc(N2CCCn3c2nc2c3c(=O)n(CCN3CCOCC3)c(=O)n2C)c1	83.3
Cn1c(=O)c2c([nH]c(=O)n2C)n(C)c1=O	90.2
CCNCC(O)COCC(O)CNCC (stereo not given)	99.7

SMILES	viability [%]
CCOC(=O)N1CCN(c2ncnc3c2[nH]c2ccc(OC)cc23)CC1	81.3
COc1ccc(N2CCN(CCCNC(=O)C3CCCN(S(=O)(=O)c4cnc[nH]4)C3)CC2)cc1 (stereo not given)	103
Cn1cnc(S(=O)(=O)Nc2ccc(C(F)(F)F)cc2)c1	91.7
Cc1nc2ccccn2c1/C(O)=C1\C(=O)C(=O)N(CCN2CCOCC2)C1c1cccs1 (stereo not given)	98.7
COc1cc(CN2CCN(C(=O)CC(C)C)CC2)cc(OC)c1O	102
COc1ccccc1C(=O)Nc1ccc(S(=O)(=O)N2CCOCC2)cc1	93.2
CC(=O)Nc1ccc(OC(=O)c2cccs2)cc1	87
CN(C)C(=O)Cn1c(SCC(=O)NC2CCCCC2)nc2ccccc21	102
CCC(=O)Nc1c(C#N)c2nc3ccccc3nc2n1-c1ccccc1C	87.5
CCn1cc(C(=O)N=c2sc3ccccc3n2C)c(=O)c2ccc(C)nc21	95.7
NC(=O)c1cccc(S(=O)(=O)N2CCCCC2)c1	106
CN(C)CCCNC(=O)c1ccc(CN(c2ccccc2)S(C)(=O)=O)cc1	92.1
CC(=O)c1c(NCCc2ccccc2)cc(C)oc1=O	101
Cn1c(SCc2nc3ccccc3c(=O)[nH]2)nnc1-c1ccco1	96
O=C1NC(c2ccccc2)(C(F)(F)F)SC2=CCCCCN12 (stereo not given)	94.3
Cn1c(CCCNC(=O)c2ccccc2)nc2ccccc21	100
O=C(c1cccn2c(=O)c3cc(Cl)ccc3nc12)N1CCOCC1	116
Nc1ccc(-c2ccc(N)cc2C(F)(F)F)c(C(F)(F)F)c1	68.6
CCOC(=O)c1[nH]c2ccc(Br)cc2c1NC(=O)CNC	87.3
CCn1nc(NC(=O)c2cccnc2)c2cc3ccccc3nc21	89.8
